# Earlier results as cited in PubChem BioAssay AID977611.
# Screen size: about 3,900 compounds; about 3,900 (100%) were called active. The limit is not given here; nearly all actives have Kd up to about 4200 µM. So high a share suggests a set chosen from earlier hits. The list shows a part of the results. *1 amine or outer side, *2 acyl side, *3 side chain or, on linkers, in order; H or OH if unused. Where a SMILES comes first, the peptide text is derived from it. Bridges are numbered along the chain shown (N, C = ends). Side-chain parts run from the residue outwards. [ ]: non-standard residue; d: D form. X1 = CC(C)C[C@@H](C(=O)[*:2])N(C[C@H](Cc1ccccc1)N[*:3])[*:1]; Orn(CH(NH2)2) = NC(N)NCCC[C@H](N)C(=O)O; S5 = C=CCCC[C@](C)(N)C(=O)O
# Experiment: PubChem AID 977611
# Settings: PDB protein-ligand complexes, literature Kd
compound,measurement,setting,value
Nc1nc2[nH]nc(CCC(=O)O)c(=O)c2c(=O)[nH]1,Kd,"protein: Dihydropteroate Synthase, PDB entry 4db7",273 nM (active)
C[C@@H](C(=O)O)c1n[nH]c2nc(N)[nH]c(=O)c2c1=O,Kd,"protein: Dihydropteroate Synthase, PDB entry 4daf",76 nM (active)
COc1ccccc1[C@@H](Br)[C@H](NC(=O)c1ccc([N+](=O)[O-])cc1)C(=O)N1CCCCC1,Kd,"protein: Capsid protein, PDB entry 4g93",300000 nM (active)
Nc1ncnc2c1ncn2[C@@H]1O[C@H](COP(O)O)[C@@H](O)[C@H]1O,Kd,PDB entry 4qsk,8000 nM (active)
C[C@@H](Oc1ccc(Oc2ncc(C(F)(F)F)cc2Cl)cc1)C(=O)O,Kd,"protein: carboxyltransferase subunit of ACC (AccD6), PDB entry 4g2r",35800 nM (active)
OC(Cc1cccc(-c2cccc3c2oc2ccccc23)c1)([P+](O)(O)O)[P+](O)(O)O,Kd,"protein: Diterpene synthase Rv3378c, PDB entry 3wqm",560 nM (active)
CN1CCN(c2cccc(CN)c2)CC1,Kd,"protein: CATIONIC TRYPSIN, PDB entry 4abg",271000 nM (active)
"CC(C)C[C@@H]1NC(=O)[C@H](C)NC(=O)[C@@H]2CSSC[C@H](NC(=O)CN)C(=O)N[C@@H](CSSC[C@@H](C(=O)O)NC(=O)[C@H](Cc3ccc(O)cc3)NC(=O)[C@H](CCCCN)NC(=O)[C@@H]3CCCN3C(=O)[C@H](CC(N)=O)NC(=O)[C@H](CC(N)=O)NC1=O)C(=O)N[C@@H](CO)C(=O)N[C@@H](CC(C)C)C(=O)N1CCC[C@H]1C(=O)N1CCC[C@H]1C(=O)N2 (H-GCCSLPPCALNNPKYC-OH; disulfide 2-8, 3-16)",Kd,"protein: nicotinic acetylcholine receptor homolog AChBP(?7-nAChR), PDB entry 2br8",32.6 nM (active)
Cc1ccc(C(=O)Nc2ccc(S(O)(O)O)c3cc(S(O)(O)O)cc(S(O)(O)O)c23)cc1N,Kd,"protein: Nucleocapsid protein, PDB entry 4j4v",440 nM (active)
NCCc1c[nH]c2ccccc12,Kd,"protein: Biogenic amine-binding protein, PDB entry 4ge1",370 nM (active)
Cc1[nH]c2ccccc2c1CC(=O)N[C@@H](Cc1ccccc1)C(=O)N(C)c1ccccc1,Kd,"protein: CAPSID PROTEIN P24 CA Hexamer, PDB entry 4qnb",260 nM (active)
same,Kd,"protein: Capsid protein p24, PDB entry 4u0e",120 nM (active)
H-PVLFPGQPFGQPPA-OH,Kd,"protein: Capsid protein p24, PDB entry 4u0a",50000 nM (active)
H-PVLFPGAPFGQPPA-OH,Kd,"protein: Capsid protein p24, PDB entry 4u0b",50000 nM (active)
CC(C)C[C@H](NC[C@H](Cc1ccccc1)NC(=O)[C@H](CC(N)=O)NC(=O)CNC(=O)[C@@H]1CCCN1C(=O)[C@@H](N)CCCNC(N)N)C(=O)N[C@@H](CCC(N)=O)C(=O)N[C@@H](CO)C(=O)N[C@@H](CCCNC(N)N)C(=O)N1CCC[C@H]1C(N)=O (H-[X1]([Asn-Gly-Pro-Orn(CH(NH2)2)])QS[Orn(CH(NH2)2)]P-NH2),Kd,"protein: PR(HIV-1 protease) with the V82A mutation (PRV82A), PDB entry 2aof",28200 nM (active)
same,Kd,"protein: wild-type PR(HIV-1 protease), PDB entry 2aoi",96700 nM (active)
CC(C)C[C@H](NC(=O)[C@@H](NC(=O)[C@@H]1CCCN1)C(C)C)C(=O)N[C@@H](Cc1ccccc1)C(=O)N1CCC[C@H]1C(=O)NCC(=O)N[C@@H](CCC(N)=O)C(=O)N1CCC[C@H]1C(=O)N[C@@H](Cc1ccccc1)C(=O)NCC(=O)N[C@@H](CCC(N)=O)C(=O)N1CCC[C@H]1C(=O)N1CCC[C@H]1C(=O)O (H-PVLFPGQPFGQPP-OH),Kd,"protein: CAPSID PROTEIN P24 CA Hexamer, PDB entry 4wym",99800 nM (active)
COC(=O)C[C@@H]1N=C(c2ccc(Cl)cc2)c2c(sc(C)c2C)-n2c(C)nnc21,Kd,"protein: Bromodomain-containing protein 4, PDB entry 4f3i",36.1 nM (active)
NC1NC(=O)c2ncn([C@@H]3O[C@H](CO[P+](O)(O)O[C@H]4[C@@H](O)[C@H](n5cnc6c5NC(N)NC6=O)O[C@@H]4COP(O)O)[C@@H](OP(O)O)[C@H]3O)c2N1 (stereo not given in full),Kd,"protein: Simian 11 rotavirus (serotype 3 / strain SA11-Ramig), PDB entry 4g0a",25.3 nM (active)
C[C@H]1OC(c2cccc(O)c2O)=N[C@@H]1C(=O)N(CCCNC(=O)c1cccc(O)c1O)CCCNC(=O)c1cccc(O)c1O,Kd,"protein: Neutrophil gelatinase-associated lipocalin, PDB entry 4k19",4.4 nM (active)
H-TFKKTN-OH,Kd,"protein: Coatomer subunit beta', PDB entry 4j86",171000 nM (active)
H-ITFEDLLDYYGP-OH,Kd,"protein: HIV-1 Capsid Protein(L211S), PDB entry 3ds4",64500 nM (active)
same,Kd,"protein: HIV-1 Capsid Protein(N183A), PDB entry 3ds0",14900 nM (active)
same,Kd,"protein: HIV-1 Capsid Protein(Y169A), PDB entry 3ds3",6000 nM (active)
CC(C)C[C@H](NC(=O)[C@@H](NC(=O)[C@H](CCC(=O)O)NC(=O)[C@@H](N)Cc1ccc(O)cc1)[C@@H](C)O)C(=O)N[C@@H](CO[P+](O)(O)O)C(=O)N[C@@H](CC(=O)O)C(=O)N[C@@H](CO[P+](O)(O)O)C(=O)N[C@@H](CCC(=O)O)C(=O)O,Kd,"protein: Msx2-interacting protein, PDB entry 2rt5",190 nM (active)
H-EDMFAKLKDKFFNEINK-OH,Kd,PDB entry 2nm1,34 nM (active)
CC[C@H](C)[C@H](N)C(=O)N[C@H](C(=O)N[C@@H](Cc1ccccc1)C(=O)N[C@@H](CCC(=O)O)C(=O)N[C@@H](CC(=O)O)C(=O)N[C@@H](CC(C)C)C(=O)N[C@@H](CC(C)C)C(=O)N[C@@H](CC(=O)O)C(=O)N[C@@H](Cc1ccc(O)cc1)C(=O)N[C@@H](Cc1ccc(O)cc1)C(=O)NCC=O)[C@@H](C)O (H-ITFEDLLDYYG-aldehyde),Kd,"protein: HIV-1 Capsid Protein(E187A), PDB entry 3ds1",2000 nM (active)
CC(C)C[C@H](NC(=O)[C@H](CCCCN)NC(=O)[C@H](CC(C)C)NC(=O)[C@@H](NC(=O)[C@H](CC(N)=O)NC(=O)[C@H](CCC(N)=O)NC(=O)[C@H](CCCCN)NC(=O)[C@@H](NC(=O)[C@H](Cc1ccc(O)cc1)NC(=O)[C@H](CCCCN)NC(=O)[C@@H]1CCCN1)C(C)C)[C@@H](C)O)C(=O)N[C@@H](C)C(=O)N[C@H](C(=O)O)[C@@H](C)O,Kd,"protein: SEC3 wt, PDB entry 1jwm",270000 nM (active)
H-ITYDKGIQTDQ-OH,Kd,"protein: Dynein light chain 1, cytoplasmic, PDB entry 4ht6",620 nM (active)
CC[C@H](C)[C@H](N)C(=O)N[C@H](C(=O)N[C@@H](Cc1ccccc1)C(=O)N[C@@]1(C)CCC/C=C\CCC[C@@](C)(C(=O)N[C@@H](Cc2ccc(O)cc2)C(=O)N[C@@H](Cc2ccc(O)cc2)C(=O)NCC(=O)N[C@@H](CCCCN)C(=O)N[C@@H](CCCCN)C(=O)N[C@@H](CCCCN)C(=O)O)NC(=O)[C@H](CC(C)C)NC(=O)[C@H](CC(C)C)NC(=O)[C@H](CC(=O)O)NC1=O)[C@@H](C)O (H-ITF[S5]DLL[S5]YYGKKK-OH; staple (Z) 4-8),Kd,"protein: Capsid protein p24(W184A, M185A), PDB entry 2l6e",1000 nM (active)
